Assay results: PubChem BioAssay (Tox21)
Records with an inconclusive call do not appear. Values without a mark were called inactive. Calls of active or inactive are those of the source. Calls come from the whole dose curve; as a rule, active = well fitted activation curve with a large enough effect in the repeat runs; inconclusive = weak or mixed curves; inactive = no such curve, though single readings can be large or run the other way.

target: Aryl hydrocarbon receptor (Homo sapiens) (UniProt P35869); experiment: qHTS assay to identify small molecule that activate the aryl hydrocarbon receptor (AhR) signaling pathway (AID 743085); conditions: HepG2 AhR-luc (HG2L7.5c1), luciferase, 24 h; series mostly up to 70.3 µM; activation: at the top concentration; note: nearly all actives have a fitted effect of over 15% in size;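 for activation: HG2L7.5c1 human HepG2 liver cells with stably integrated DRE-driven firefly reporter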
From the text: U.S. Tox21 Program National Center for Advancing Translational Sciences [NCATS] NIH Chemical Genomics Center [NCGC] U.S. Environmental Protection Agency [EPA] National Institutes of Environmental Health Sciences [NIEHS] National Toxicology Program [NTP] U.S. Food and Drug Administration [FDA] Tox21 Assay overview: The Aryl hydrocarbon Receptor (AhR), a member of the family of basic helix-loop-helix transcription factors, is crucial to adaptive responses to environmental changes. AhR mediates cellular responses to environmental pollutants such as aromatic hydrocarbons through induction of phase I and II enzymes but also interacts with other nuclear receptor signaling pathways. A cell based HepG2-AhR-luc assay (HG2L7.5c1 cell line, developed by Dr. Michael S. Denison, University of California at Davis, was used to assess the activation of AhR. HepG2 (human hepatocellular carcinoma) cells were stably transfected with an Ah receptor-responsive firefly luciferase reporter gene plasmid containing 20 dioxin responsive elements and luciferase reporter gene. Increased luciferase activity can be used to identify the compounds that induce AhR activation.
Tox21 Assay Protocol Summary: 4000 cells in 5 uL/well were dispensed into white wall/solid bottom 1536-well plates using a Multidrop Combi (Thermo Fisher Scientific Inc., Waltham, MA) dispenser. After the assay plates were incubated at 37C for 5 h, 23 nL of compound or DMSO vehicle was transferred to the assay plates by a pintool station (Kalypsys, San Diego, CA). The plates were incubated at 37C for 24 hr. After 1 ul/well of CellTiter-Fluor reagent (Promega, Madison, WI) was added into the assay plates using a Flying Reagent Dispenser (FRD) (Aurora Discovery, CA), the assay plates were incubated at 37C for 30 min. The fluorescence intensity in the plates was measured using a ViewLux plate reader (PerkinElmer, Shelton, CT), followed by the addition of 4 uL of ONE-Glo Luciferase Assay reagent (Promega) using an FRD (Aurora Discovery). After the assay plates were incubated at room temperature for 30 min, luminescence intensity was measured using a ViewLux plate reader (Perkin Elmer).
% is set by controls: 0 for no effect and ±100 for the full control effect; potency is the fitted concentration of half-maximal effect.

Sequence of Aryl hydrocarbon receptor (Homo sapiens) (P35869 whole entry, looked up): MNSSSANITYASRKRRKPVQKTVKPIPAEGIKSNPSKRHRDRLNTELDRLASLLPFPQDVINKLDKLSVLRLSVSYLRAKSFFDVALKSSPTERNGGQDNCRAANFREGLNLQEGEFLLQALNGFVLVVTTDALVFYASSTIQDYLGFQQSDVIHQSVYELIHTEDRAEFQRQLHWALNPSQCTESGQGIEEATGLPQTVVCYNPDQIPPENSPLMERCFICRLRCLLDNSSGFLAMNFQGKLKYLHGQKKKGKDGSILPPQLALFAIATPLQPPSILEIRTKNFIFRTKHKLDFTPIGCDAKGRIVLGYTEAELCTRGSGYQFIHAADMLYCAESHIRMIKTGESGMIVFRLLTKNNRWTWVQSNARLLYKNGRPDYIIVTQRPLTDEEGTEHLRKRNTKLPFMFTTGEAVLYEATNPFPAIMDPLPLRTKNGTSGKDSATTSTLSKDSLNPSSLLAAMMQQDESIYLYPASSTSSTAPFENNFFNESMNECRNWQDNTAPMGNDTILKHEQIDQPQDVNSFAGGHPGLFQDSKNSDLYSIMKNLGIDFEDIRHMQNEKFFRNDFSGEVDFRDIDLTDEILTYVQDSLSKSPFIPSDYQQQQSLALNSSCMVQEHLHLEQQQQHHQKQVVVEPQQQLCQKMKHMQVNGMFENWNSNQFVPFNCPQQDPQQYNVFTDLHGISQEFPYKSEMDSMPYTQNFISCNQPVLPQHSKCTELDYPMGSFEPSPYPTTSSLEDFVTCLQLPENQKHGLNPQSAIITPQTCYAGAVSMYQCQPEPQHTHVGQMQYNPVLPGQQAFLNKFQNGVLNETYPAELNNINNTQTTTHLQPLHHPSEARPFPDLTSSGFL

SMILES	activation	Potency
CCCCCCI	8.72%	
CC(C)NCC(O)c1ccc(N)c(C#N)c1 (stereo not given)	6.62%	
O=C(O)c1ccc2[nH]cc(CCCCN3CC=C(c4ccccc4)CC3)c2c1	-1.86%	
Cc1cc(C)c(C(=O)P(=O)(C(=O)c2c(C)cc(C)cc2C)c2ccccc2)c(C)c1	5.34%	
COc1ccc2c(c1OC)CN1CCc3cc4c(cc3C1C2)OCO4 (stereo not given)		0.403 µM (active)
CC(=O)CC(c1ccc(Cl)cc1)c1c(O)c2ccccc2oc1=O (stereo not given)	4.6% [at 95 µM]	
N#CCBr	-0.904% [at 95 µM]	
N#CCCC#N	-2.6%	
CCOC(=O)CP(=O)(OCC)OCC	1.03%	
CCC1(c2ccccc2)C(=O)N=C(O)NC1=O (stereo not given)	-0.221%	
C[C@H]1CCC[C@H](O)CCCCCc2cc(O)cc(O)c2C(=O)O1		inactive
O=C(Nc1ccccc1)N(Cc1ccc(Cl)cc1)C1CCCC1		54.5 µM (active)
CC(C)CP(=S)(S)CC(C)C	-0.59%	
Cc1ncc(CNC(=O)N(CCCl)N=O)c(N)n1	-1.05%	
Nc1ccccc1Cl	-0.777%	
CC(CCc1ccccc1)NC(C)C(O)c1ccc(O)cc1 (stereo not given)	1.79%	
Nc1cc(Cl)ccc1O		29.6 µM (active)
CC(=O)[C@H]1CC[C@H]2[C@@H]3CC[C@H]4C[C@H](O)CC[C@]4(C)[C@H]3C(=O)C[C@]12C	3.38%	
CNC(=O)O/N=C(\C)SC	-0.317%	
CC(C)(C)C(=O)C(Oc1ccc(Cl)cc1)n1cncn1 (stereo not given)		48.5 µM (active)

SMILES	activation	Potency
OCCBr	4.33%	
O=C(CCN1CC1)OCC(CO)(COC(=O)CCN1CC1)COC(=O)CCN1CC1	-0.187%	
CNC(=O)Oc1c(C(C)(C)C)cc(C)cc1C(C)(C)C	-0.528%	
CCOc1nc(C(Cl)(Cl)Cl)ns1	0.7%	
OC(c1ccccc1)(c1ccccc1)C1CCNCC1	-2.75% [at 32.5 µM]	
CN/C(=N\[N+](=O)[O-])NCC1CCOC1 (stereo not given)	1.65%	
CCCCc1c(C)nc(NCC)[nH]c1=O	4.57%	
O=c1oc2ccccc2c(O)c1C1CCCc2ccccc21 (stereo not given)	1.45%	
CCCSP(=S)(OCC)Oc1ccc(Cl)cc1Cl (stereo not given)		54.5 µM (active)
O=[N+]([O-])c1cccc2c([N+](=O)[O-])cccc12	6.2% [at 95 µM]	
CC(C)CC#N	-1.24% [at 95 µM]	
COc1cc2c(cc1OC)[C@@]13CCN4CC5=CCO[C@H]6CC(=O)N2[C@H]1[C@H]6[C@H]5C[C@H]43		inactive
COc1ncc(F)c2nc(S(=O)(=O)Nc3c(F)cccc3F)nn12	3.01%	
CCC(C)(C)c1cc(-n2nc3ccccc3n2)c(O)c(C(C)(C)CC)c1	-2.58% [at 95 µM]	
Cc1nc(N)nc(N)n1	1.19% [at 95 µM]	
COc1cc(OC)nc(NC(=O)NS(=O)(=O)c2ncccc2C(=O)N(C)C)n1	1.87%	
C=CC1CC=CCC1 (stereo not given)	-0.212%	
Nc1cc2c3c(c1)C(c1ccccc1)=N[C@@H](NC(=O)c1cccnc1)C(=O)N3CC2	7.71%	
CC1(C(=O)Nc2ccc(O)c(Cl)c2Cl)CCCCC1	-0.521%	
O=C(N[C@H]1CN2CCC1CC2)c1cc2ccoc2cn1	3.35%	
